PubChem BioAssay AID1851 (National Center for Advancing Translational Sciences (NCATS), 2009)
Values joined by “and” are separate entries in the source; they are usually repeats but may differ in a detail not shown here. Equal entries are not always repeated. Out of some 16,000 compounds screened, about 4,000 (25%) were called active. Not shown: some 26% with an inconclusive outcome. Calls come from the whole dose curve; as a rule, active = well fitted curve in the direction sought with a large enough effect; inconclusive = small, poorly fitted or top-dose-only effect, or effect the other way; inactive = no such curve, though single readings can be large or run the other way. Not all results are given here.

target: Cytochrome P450 2C9 (Homo sapiens) (UniProt P11712); test: Cytochrome panel assay with activity outcomes; conditions: recombinant CYP, pro-luciferin dealkylation, luminescence, p450-cyp2c9; series mostly up to 57.1 µM; activity, negative = inhibition: at the top concentration
% is set by controls: 0 for no effect and ±100 for the full control effect.

Cytochrome P450 2C9 (Homo sapiens), sequence (P11712 whole entry, looked up): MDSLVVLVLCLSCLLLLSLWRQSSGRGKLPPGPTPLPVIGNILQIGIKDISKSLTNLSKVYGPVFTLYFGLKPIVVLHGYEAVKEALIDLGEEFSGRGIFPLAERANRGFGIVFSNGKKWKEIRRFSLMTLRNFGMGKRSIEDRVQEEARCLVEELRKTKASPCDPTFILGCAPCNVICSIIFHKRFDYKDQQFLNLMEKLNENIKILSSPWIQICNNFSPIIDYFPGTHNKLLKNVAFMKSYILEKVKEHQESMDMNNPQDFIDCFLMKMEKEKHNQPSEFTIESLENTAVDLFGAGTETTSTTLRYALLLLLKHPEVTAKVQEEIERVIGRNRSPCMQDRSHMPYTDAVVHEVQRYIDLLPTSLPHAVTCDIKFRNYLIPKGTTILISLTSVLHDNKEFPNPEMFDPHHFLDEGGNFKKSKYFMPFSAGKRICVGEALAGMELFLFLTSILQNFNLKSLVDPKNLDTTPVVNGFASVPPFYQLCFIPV

Structure (SMILES) | AC50 | activity, negative = inhibition
CCOc1ccc(/C(O)=C2/C(=O)C(=O)N(CCCn3ccnc3)C2c2cccs2)cc1Cl (centres undefined) | 5.01 µM (active) | –
CC(=O)O[C@]12CC[N@+]3(C)CCCC[C@@H]3[C-]1Nc1ccccc12 | – | 2.24% [at 11.4 µM] (inactive)
Cc1ccc(C(=O)/C=C2\NCC(C)NC2=O)cc1 (centres undefined) | – | -2.82% (inactive)
CN(C)c1ncc2nc(-c3ccccc3)c(=O)n(C3CC3)c2n1 | 10 µM (active) | –
CC(=O)OC[C@@H]1O[C@H](C/C=N\O[C@@H](C)c2cn([C@H]3COC[C@H]3O)nn2)C=C[C@@H]1OC(C)=O | – | 17.7% [at 11.4 µM] (inactive)
CCNc1ncc2nc(CCc3ccccc3)c(=O)n(C)c2n1 | 12.6 µM (active) | –
O=C(c1cnccn1)N1CCC[C@@]2(CCN(c3ccncc3)C2)C1 | – | -9.93% (inactive)
Clc1ccc(COc2ccccn2)cc1Cl | – | -2.18% (inactive)
CO[C@H]1COC(=O)C/C=C\[C@H](C)COC(=O)[C@@H](C)NC(=O)C/C=C\[C@@H]1C | – | -24.8% [at 11.4 µM] (inactive)
CN(C)c1ccc(/C=C2/C(=O)N(c3ccc([N+](=O)[O-])cc3)N=C2N2CCOCC2)cc1 | – | -9.26% (inactive)
CC1=C/C(=N/O)C([C@H]2C=C(C)CC(C)(C)[C@@H]2O)C(C)(C)C1 (some centres undefined) | 2.51 µM (active) | –
Cc1cc(C)c(Cn2cnc(-c3ccc([N+](=O)[O-])cc3)c2)c(C)c1 | 12.6 µM (active) | –
CC(C)C(=O)Nc1ccc(Sc2ccc(F)cc2)cc1 | 14.1 µM (active) | –
c1cc(CNCCN2CCNCC2)ccn1 | – | -4.43% [at 11.4 µM] (inactive)
CC(C)CN(CC#N)CC(C)C | – | 4.39% [at 11.4 µM] (inactive)
CC(C)N(C(=O)CSc1nc2ccccc2n1-c1ccccc1)C(C)C | 15.8 µM (active) | –
CC(C)(C)N1C(=O)[C@H]2[C@@H]3[C@H](O)[C@H](O)CC(=O)[C@H]3CC[C@H]2C1=O | – | 6.8% [at 11.4 µM] (inactive) and 2.7% [at 11.4 µM] (inactive)
Cc1ccc(NC(=O)NCCCc2ccccc2)cc1 | 11.2 µM (active) | –
CSc1nc2c(c(=O)[nH]1)C(c1ccncc1)C(C(=O)OC(C)C)=C(C)N2 (centres undefined) | 7.94 µM (active) | –
CC(C)[C@H]1C(=O)C(C(N)=O)=C(O)[C@]2(O)C(=O)C3=C(O)c4c(O)ccc(N(C)C)c4C[C@H]3C[C@@H]12 | – | -5.14% (inactive)
CCCCN(CC)S(=O)(=O)c1ccc(C(=O)Nc2nnc(CSC)o2)cc1 | 0.891 µM (active) | –
COC(=O)[C@@H]1C[C@H]1[C@@H](NC(=O)c1cnccn1)c1ccccc1 | – | -6.71% (inactive)

Structure (SMILES) | AC50 | activity, negative = inhibition
Cc1nn(CC(O)COc2ccc3c(c2)CCC3)c(C)c1Br (centres undefined) | – | -23.7% (inactive)
O=C(c1cnccn1)N1CCC2(CC1)CN(Cc1cc(C(F)(F)F)cc(C(F)(F)F)c1)C2 | – | 2.54% (inactive)
[O-][n+]1c(CN2CCCCC2)nc2cccc3c2c1-c1ccccc1-3 | – | -15.3% [at 11.4 µM] (inactive)
COc1ccc(-c2nc3c([nH]2)c(=O)n(C)c(=O)n3C)c(OC)c1 | – | 4.05% (inactive)
COc1cc(=O)n(C)c2c(OC[C@@H](O)C(C)(C)O)cccc12 | inactive | –
Cc1cnc(CNc2nc(-c3cccnc3)nc3ccccc23)cn1 | – | 16.9% [at 2.29 µM] (inactive)
Cn1cccc1C(=O)N1CCC2(CC1)CN(c1ccccn1)C2 | – | 3.16% (inactive)
O=C(O)c1cc2c(cc1S(=O)(=O)O)[C@H]1[C@@H]([C@H]3[C@H]2[C@@]2(Cl)C(Cl)=C(Cl)[C@]3(Cl)C2(Cl)Cl)[C@]2(Cl)C(Cl)=C(Cl)[C@@]1(Cl)C2(Cl)Cl | – | -16.9% [at 11.4 µM] (inactive)
CCCCNC(=O)C(=O)c1ccccc1NC(C)=O | – | 16.8% (inactive)
O=C(c1nn(Cc2ccccc2)c(=O)c2ccccc12)N1CCN(C/C=C/c2ccccc2)CC1 | 3.98 µM (active) | –
CN1CCc2c(c3ccccc3n2C)C1 | – | -11.6% (inactive)
COc1ncc2nc(-c3ccc(F)cc3)c(=O)n(C)c2n1 | – | 6.98% (inactive)
Cc1cc(C(=O)N/N=C/c2cccc(OC(=O)c3ccco3)c2)n[nH]1 | 11.2 µM (active) | –
O=C(c1ccncc1)N1CCC2(CC1)CN(C(c1ccccc1)c1ccccc1)C2 | 10 µM (active) | –
Nc1c(S(=O)(=O)c2ccccc2)c2nc3ccccc3nc2n1Cc1ccco1 | 3.55 µM (active) | –
NOCC(=O)O | – | -0.0818% (inactive)
CN(C)CCn1c(CO)nc2c1c(=O)n(C)c(=O)n2C | – | 0.0092% [at 11.4 µM] (inactive)
CCCC[C@]1(C2CCCC2)Cc2cc(OCC(=O)O)c(Cl)c(Cl)c2C1=O | 2.51 µM (active) | –
Cc1ccc(-n2c(-c3ccc(Br)cc3)c[n+]3c2CCc2ccc4cccnc4c2-3)cc1 | – | -9.21% (inactive)
Clc1cccc(Nc2ncnc3ccc(Br)cc23)c1 | 14.1 µM (active) | –
CCc1cc2c(=O)n(-c3ccccc3)c(=S)[nH]c2s1 | 14.1 µM (active) | –
O=S(=O)(c1ccccc1)N1CCC2(CC1)CN(Cc1nccs1)C2 | – | 16% (inactive)
